Only a selection was taken, and hits are over-represented in it overall.
TDP1 cell noCPT – qHTS for Inhibitors of human tyrosyl-DNA phosphodiesterase 1 (TDP1): qHTS in cells in absence of CPT | Potency, µM (series often up to 46.2 µM), without a hit: top-dose activity change, negative = growth inhibition, usual class: inhibitors | AID 686978, 2013 | 420,000 tested, 15% active | DT40 Tdp1-/- hTDP1 cells, no CPT, ATP luminescence, 48 h; note: potency is the fitted concentration of half-maximal effect; nearly all actives have a fitted effect of over 55% in size
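Chicken DT40 Tdp1-/- cells stably complemented with human TDP1 were seeded at 400 cells/well with DMSO in place of 20 nM camptothecin. After compound pinning, cells grew at least 48 hr at 37 °C; viability read by CellTiter-Glo luminescence.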
ALOX12 inh – Primary qHTS assay for inhibitors of human arachidonate 12S-lipoxygenase (ALOX12): Round 2. AID 1671190, 2021. purified 12hLO, xylenol orange hydroperoxide absorbance. 580,000 tested, 1.1% active. Potency, µM (doses to about 108 µM), for inactives: top-dose activity change, negative = inhibition, most hits filed as inhibitors. Polyunsaturated fatty acid lipoxygenase ALOX12 (Homo sapiens), P18054; note: potency is the fitted concentration of half-maximal effect
Target sequence (P18054 whole entry, looked up): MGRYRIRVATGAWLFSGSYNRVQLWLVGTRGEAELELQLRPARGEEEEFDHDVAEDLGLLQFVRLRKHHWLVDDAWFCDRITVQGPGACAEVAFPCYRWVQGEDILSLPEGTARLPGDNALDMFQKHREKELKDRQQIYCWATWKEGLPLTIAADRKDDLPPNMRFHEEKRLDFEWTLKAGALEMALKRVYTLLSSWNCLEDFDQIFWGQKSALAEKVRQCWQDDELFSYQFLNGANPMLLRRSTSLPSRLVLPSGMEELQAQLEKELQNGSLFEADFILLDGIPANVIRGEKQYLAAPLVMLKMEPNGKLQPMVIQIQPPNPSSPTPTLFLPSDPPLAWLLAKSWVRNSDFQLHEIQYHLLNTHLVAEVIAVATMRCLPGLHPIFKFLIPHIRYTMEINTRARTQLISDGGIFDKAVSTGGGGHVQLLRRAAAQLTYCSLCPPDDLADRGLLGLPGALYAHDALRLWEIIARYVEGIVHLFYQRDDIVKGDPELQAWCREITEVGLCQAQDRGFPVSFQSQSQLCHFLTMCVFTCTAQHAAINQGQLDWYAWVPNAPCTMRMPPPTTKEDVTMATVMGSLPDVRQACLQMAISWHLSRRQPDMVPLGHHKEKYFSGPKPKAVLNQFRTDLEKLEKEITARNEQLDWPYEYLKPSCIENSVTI
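Purified human 12hLO (150 nM final) in 25 mM Hepes, 0.01% Triton X-100, pH 7.0 was preincubated 15 min at room temperature with compound. Then 40 uM arachidonic acid was added, 30 min. Hydroperoxide was read by Fe-XO absorbance ratio 573/405 nm.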
IL-1B inflam inh – qHTS for Inhibitors of Inflammasome Signaling: IL-1-beta AlphaLISA Primary Screen; 360,000 tested, 4.7% active; THP-1 LPS/ATP IL-1B secretion, AlphaLISA, 16 h; hits give low values; activity change, % at 57.5 µM; AID 743279, 2014; in the data active = activity change below about -50%; inconclusive = mostly about -30% to -49%
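Secreted IL-1B measured by AlphaLISA bead assay after 16 h compound exposure of THP-1 cells; compounds (final up to 57.5 uM) added 1 h before LPS (250 ng/mL) and ATP (1.25 mM) stimulation; lower signal means less secretion.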
HT1080 IDH1KD tx – qHTS for induction of synthetic lethality in tumor cells producing 2HG: qHTS for the HT-1080-IDH1KD cell line | Potency, µM (titrated, usually from 46.1 µM), inactives show at the top dose activity, negative = toxicity, actives largely listed as cytotoxic | HT-1080 IDH1 knockdown viability, ATP luminescence, 48 h | 360,000 tested, 2% active;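 note: potency is the fitted concentration of half-maximal effect; 0% = DMSO wells and -100% = cell-free medium wells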
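Using the IDH1-knockdown HT-1080 line run in the same batch and compound series as the NT line, viability after 48 h at 37 °C was determined by CellTiter-Glo luminescence and expressed as % activity.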
TDP1 cell CPT – qHTS for Inhibitors of human tyrosyl-DNA phosphodiesterase 1 (TDP1): qHTS in cells in presence of CPT; chicken DT40 Tdp1-/-;hTDP1 cells + 20 nM CPT, ATP luminescence, 48 h; Potency, µM (highest dose often 46.2 µM), for inactives: top-dose activity change, negative = growth inhibition, actives largely listed as inhibitors; 420,000 tested, 12% active; AID 686979, 2013; note: potency is the fitted concentration of half-maximal effect; nearly all actives have a fitted effect of over 55% in size
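Cell growth measured by CellTiter-Glo luminescence after a minimum 48 h, 37 C compound exposure with 20 nM CPT in Tdp1-knockout DT40 cells stably expressing hTDP1, seeded 400/well; qHTS titration format.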
HT1080-NT tox – qHTS for induction of synthetic lethality in tumor cells producing 2HG: qHTS for the HT-1080-NT fibrosarcoma cell line; HT-1080-NT fibrosarcoma viability, CellTiter-Glo ATP luminescence, 48 h; Potency, µM (highest dose often 46.1 µM), inactives show at the highest dose activity, negative = less viability, most hits filed as cytotoxic; 360,000 tested, 1.6% active; AID 686970, 2013;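 note: NT is the 2HG producing partner of a matched IDH1 knockdown line; potency is the fitted concentration of half-maximal effect; 0% = DMSO-treated cells and -100% = media-only wells without cells; nearly all actives have a fitted effect of over 55% in size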
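Viability of the 2HG-overproducing fibrosarcoma line after 48 hours of compound exposure at 37 degrees C was determined by luminescence with CellTiter-Glo, and concentration-effect curves were then fitted and categorized.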
* hit, by the source's call; ? = inconclusive; . = no result given; [ ] = remark or other dose. Unless noted, calls come from the whole dose curve; as a rule, active = well fitted curve in the direction sought with a large enough effect; inconclusive = small, poorly fitted or top-dose-only effect, or another doubt; inactive = no such curve, though single readings can be large; an effect the other way counts as inactive or inconclusive. Unless noted, % is set by controls: 0 for no effect and ±100 for the full control effect.

SMILES	TDP1 cell noCPT	ALOX12 inh	IL-1B inflam inh	HT1080 IDH1KD tx	TDP1 cell CPT	HT1080-NT tox
Cc1ccc(S(=O)(=O)N2CCN(C(=O)c3cc(S(=O)(=O)N4CCOCC4)ccc3Cl)CC2)c(C)c1	16µM*	17%	-13	-28%	18µM*	-6%
CCOc1ccccc1CNC(=O)Cn1ccc2cc(S(=O)(=O)N3CCCCCC3)ccc21	2.9µM*	-27%	?	-9%	8.2µM*	0%
COC(=O)[C@]12CCCCC=C1N(Cc1ccc3c(c1)OCO3)C(=O)[C@H](CC(=O)NCCc1ccccc1OC)C2	18µM*	1%	.	12µM*	23µM*	?
O=C1CC(C(=O)N2CCN(c3ccc(F)cc3)CC2)CN1Cc1ccncc1 (stereo unspecified)	.	15%	.	.	.	.
COc1ccc(Nc2ccnc3ccccc23)cc1	16µM*	91%	?	-23%	13µM*	-15%
CCN1CCN(Cc2c(O)ccc3c(C)c(-c4ccccc4)c(=O)oc23)CC1	16µM*	-5%	.	.	?	.
Cc1cc2nc3n(c(=O)c2n1CC(=O)Nc1cccc(C#N)c1)CCC3	.	9%	.	.	.	.
COC(=O)c1ccc(C)c(-n2c(=O)n(Cc3ccccc3)c(=O)c3[nH]cnc32)c1	21µM*	-12%	33	-3%	?	-5%
Cc1cc(C)c(N2CCN(S(=O)(=O)N3CCCCCC3)CC2)c(C)c1	18µM*	95%	-2	?	?	?
COc1cc(NC(=O)CSc2nc3ccccc3nc2Cc2ccc(Cl)cc2)cc(OC)c1	-16%	-15%	.	.	-7%	.
CCCCOc1ccc(C(O)C(CN2CCCCC2)c2ccccc2)cc1 (stereo unspecified)	23µM*	?	?	-13%	23µM*	-14%
CCNC(=O)c1cc2c(=O)n3cccc(C)c3nc2n(Cc2ccc(C)cc2)c1=N	16µM*	0%	13	-7%	18µM*	-8%
N#C/C(=C/c1ccc2c(c1)OCO2)C(=O)Nc1ccc(O)cc1	12µM*	1%	-21	-29%	7.3µM*	-30%
COc1ccc(NC(=O)CSc2ccccc2)c([N+](=O)[O-])c1	29µM*	-9%	-10	-1%	-1%	?
Cc1c(CC(=O)NCCCN2CCOCC2)c(=O)oc2c(C)c(O)ccc12	.	10%	.	.	.	.
Cc1cc(C)n(CC(=O)NNC(=O)C2CC(=O)N(Cc3ccccc3Cl)C2)n1 (stereo unspecified)	?	0%	1	18%	4%	23%
Cc1nn(-c2ccccc2)c(C)c1/C=N/NC(=O)c1cc(-c2cccc3ccccc23)n[nH]1	16µM*	-5%	-15	?	?	?
Cc1ccccc1N(C(=O)c1snc(C(N)=O)c1N)C(C(=O)NCC1CCCO1)c1ccc(N(C)C)cc1 (stereo unspecified)	?	-25%	-9	-11%	?	-14%
CCc1ccc(S(=O)(=O)Nc2ccc3c(c2)sc(=O)n3C)cc1	15µM*	?	.	.	21µM*	.
C[C@@H]1CN([C@H](C)CO)C(=O)c2c(c3ccccc3n2C)-c2ccccc2CO[C@H]1CN(C)S(=O)(=O)c1cn(C)cn1	-18%	16%	48	12%	2%	1%
COc1cc(NC(=O)C2CC(c3ccccc3O)=NO2)cc(OC)c1OC (stereo unspecified)	?	12%	-25	-1%	-21%	0%
Cc1c(/C=N/NC(=O)COc2ccccc2[N+](=O)[O-])c2ccccc2n1C	?	-2%	45	-29%	?	-24%
COc1c(O)cccc1/C=N/NC(=O)Cn1ccnc1C	23µM*	4%	62	-7%	?	8%
CCN1CCN(c2nc(-c3ccccc3)nc3ccccc23)CC1	29µM*	-13%	-65*	-14%	?	-13%
CCC(CC)C(=O)Nc1ccc([C@@H](O)[C@H]2COCC(=O)N2CC)cc1	.	93%[176 µM]	.	.	.	.
SMILES	TDP1 cell noCPT	ALOX12 inh	IL-1B inflam inh	HT1080 IDH1KD tx	TDP1 cell CPT	HT1080-NT tox
CCOC(=O)C1CCN(CC(O)COc2ccc(C(C)(C)C)cc2)CC1 (stereo unspecified)	16µM*	17%	-7	?	?	?
COc1cc(-c2[nH]ncc2CN2CCN(Cc3cccs3)CC2)cc(OC)c1OC	21µM*	1%	40	-25%	18µM*	-19%
CC1=C(C(=O)Nc2ccccc2C(=O)NCc2ccccc2)SCCO1	?	0%	-8	-9%	?	3%
Cc1cc(N2CCN(c3ccccc3)CC2)nc(-c2ccccc2O)n1	?	9%	8	-4%	?	0%
O=C([C@@H]1C[C@H](Oc2ccccc2)CN1C(=O)C1(c2ccccc2)CC1)N1CCCC1	.	14%	.	.	.	.
Nc1c(C(=O)Nc2ccc3c(c2)OCCO3)nnn1Cc1ccc(Cl)cc1	-22%	-30%	4	-7%	-17%	-17%
CC(C)(C)c1cc(=O)n(-c2ccccc2)[nH]1	?	-29%	-97*	?	26µM*	?
O=C(Nc1ccc(Cl)cc1)c1cc(S(=O)(=O)N2CCCCC2)ccc1N1CCOCC1	?	?	-11	-4%	-29%	-7%
CNc1oc(Cc2ccccc2)nc1S(=O)(=O)c1ccccc1	6.5µM*	.	0	?	15µM*	-17%
c1ccc(Cn2nnnc2CN2CCOCC2)cc1	1%	0%	1	-1%	3%	1%
NNC(=O)/C(=C\c1ccco1)NC(=O)c1ccco1	4%	9%	97	?	1%	15µM*
COc1ccc(S(=O)(=O)Nc2ccc3c(c2)C(=O)N([C@H](C)CO)C[C@H](C)[C@@H](CN(C)Cc2ccncc2)OCCCC[C@@H](C)O3)cc1	?	8%	-20	1%	-63%	2%
COc1ccc(CNc2ncnc3c2CN(C2CCNCC2)C(=O)CN3C)cc1OC	.	-21%[6.33 µM]	.	.	.	.
O=C(NC1CCc2n[nH]c(=O)n2CC1)c1ccsc1 (stereo unspecified)	.	27%	.	.	.	.
Cc1sc2ncnc(N3CCC(C(=O)Nc4cc(Cl)ccc4Cl)CC3)c2c1C	?	0%	-1	-22%	?	-15%
CCOc1ccc(N2CC(C(=O)Nc3cccc(S(=O)(=O)N4CCCCC4)c3)CC2=O)cc1 (stereo unspecified)	?	-5%	-2	-9%	-22%	-19%

Screening data (PubChem)
